Reference: PubChem BioAssay (Tox21)
Calls of active or inactive are those of the source. A call without a number means that no potency is given here. Calls follow the shape of the full dose curve.

Molecular target: Acetylcholinesterase (Homo sapiens) (UniProt P22303)
Experiment: Acetylcholinesterase (AChE) small molecule antagonists: enzyme-based qHTS assay with human liver microsomes (AID 1347399); also: nearly all actives have a fitted effect of over 60% in size
Settings: Potency: qHTS inhibition; outcome: qHTS inhibition; series mostly up to 115 µM
In short: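 Recombinant human AChE (50 mU/mL in the enzyme mix) and human liver microsomes (0.25 mg/mL final) were preincubated with compound and NADPH (0.25 mg/mL final) for 30 min at 37 C. Acetylthiocholine/DTNB was then added; thiocholine was read colorimetrically after 10 min at room temperature.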

Chain of Acetylcholinesterase (Homo sapiens) (P22303 whole entry, looked up): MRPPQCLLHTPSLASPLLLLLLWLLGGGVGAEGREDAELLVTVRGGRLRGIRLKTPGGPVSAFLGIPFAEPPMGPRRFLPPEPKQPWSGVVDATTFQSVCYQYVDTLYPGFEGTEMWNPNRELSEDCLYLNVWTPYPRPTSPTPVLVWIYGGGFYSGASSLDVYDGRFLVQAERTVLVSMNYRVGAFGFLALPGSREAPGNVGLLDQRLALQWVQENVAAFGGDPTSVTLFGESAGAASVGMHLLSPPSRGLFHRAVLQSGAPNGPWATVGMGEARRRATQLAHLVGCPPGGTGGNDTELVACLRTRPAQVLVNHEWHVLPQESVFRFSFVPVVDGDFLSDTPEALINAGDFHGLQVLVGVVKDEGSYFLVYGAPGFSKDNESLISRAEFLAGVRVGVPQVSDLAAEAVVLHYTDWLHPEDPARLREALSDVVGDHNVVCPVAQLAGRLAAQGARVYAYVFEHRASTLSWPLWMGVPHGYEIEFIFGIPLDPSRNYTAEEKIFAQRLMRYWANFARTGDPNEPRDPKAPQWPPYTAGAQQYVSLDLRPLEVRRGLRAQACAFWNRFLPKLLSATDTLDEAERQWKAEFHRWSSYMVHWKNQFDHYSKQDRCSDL

Q: Which Potency does the source give for c1cnccn1 here?
A: Its Potency is “inactive”.

Q: For NC(=O)Cn1c(=O)cc(CCN2CCN(c3nccc4sccc34)CC2)c2ccc(F)cc21, which Potency is on record?
A: The Potency was “inactive”.

Q: With CCOC(=O)c1ccc(C)cc1 as the compound, how does the Potency read?
A: Its Potency is “inactive”.

Q: With OC[C@H]1O[C@H](O[C@]2(CCl)O[C@H](CCl)[C@@H](O)[C@@H]2O)[C@H](O)[C@@H](O)[C@H]1Cl as the compound, how does the Potency read?
A: The Potency was “inactive”.

Q: CC(Oc1cc(Cl)ccc1Cl)C(=O)O (stereo not given) was tested. Which Potency did it give?
A: The Potency was “inactive”.

Q: CCc1cc2cc(OC)c(OC)cc2c(Cc2ccccc2)n1 was tested. Which Potency did it give?
A: Its Potency is “inactive”.

Q: For CCCCN(CCO)CCO, which Potency is on record?
A: The Potency was “inactive”.

Q: With c1ccc2c(c1)ccc1cc3c(ccc4ccccc43)cc12 as the compound, how does the Potency read?
A: The Potency was “inactive”.

Q: For CCCCCCCCCCCCCCCCO, which Potency is on record?
A: Its Potency is “inactive”.

Q: How did the Potency turn out when O=S(=O)(O)c1cccc2c(S(=O)(=O)O)cccc12 was run?
A: Its Potency is “inactive”.

Q: Which Potency does the source give for CCN(CCC#N)c1ccc(N=Nc2ccc([N+](=O)[O-])cc2)cc1 here?
A: Its Potency is “inactive”.

Q: How did the activity change, negative = inhibition turn out when O=C(O)CN(CCCN(CC(=O)O)CC(=O)O)CC(=O)O was run?
A: Its activity change, negative = inhibition is 1.21% [at 23.6 µM] (inactive).

Q: How did the Potency turn out when CCCCCCC(C)(C)C(=O)O was run?
A: Its Potency is “inactive”.

Q: How did the Potency turn out when CC(C)(C)c1cc(CCC(=O)OCC(COC(=O)CCc2cc(C(C)(C)C)c(O)c(C(C)(C)C)c2)(COC(=O)CCc2cc(C(C)(C)C)c(O)c(C(C)(C)C)c2)COC(=O)CCc2cc(C(C)(C)C)c(O)c(C(C)(C)C)c2)cc(C(C)(C)C)c1O was run?
A: The Potency was “inactive”.

Q: CC(=O)c1ccc(C)cc1 was tested. Which Potency did it give?
A: Its Potency is “inactive”.

Q: With CCc1cccc(O)c1 as the compound, how does the Potency read?
A: The Potency was “inactive”.

Q: Which Potency does the source give for Cc1nn(C)c(Oc2ccccc2)c1/C=N/OCc1ccc(C(=O)OC(C)(C)C)cc1 here?
A: Its Potency is “inactive”.

Q: With COc1ccc(C(Cl)=C(c2ccc(OC)cc2)c2ccc(OC)cc2)cc1 as the compound, how does the Potency read?
A: The Potency was “inactive”.

Q: For c1ccc(OCCOc2ccccc2)cc1, which Potency is on record?
A: The Potency was “inactive”.

Q: O=C(c1ccc(O)cc1)c1ccc(O)c(O)c1O was tested. Which Potency did it give?
A: Its Potency is “inactive”.

Q: CN(C)c1cccc(O)c1 was tested. Which Potency did it give?
A: The Potency was “inactive”.

Q: How did the Potency turn out when Nc1nc(N)c2nc(-c3ccccc3)c(N)nc2n1 was run?
A: Its Potency is “inactive”.

Q: Which Potency does the source give for CN(C)Cc1cc(C(C)(C)C)c(O)c(C(C)(C)C)c1 here?
A: Its Potency is “inactive”.

Q: O=c1cccc[nH]1 was tested. Which Potency did it give?
A: Its Potency is “inactive”.

Q: Which Potency does the source give for CCCCCCCCCCCCCCCC(=O)OC(C)C here?
A: The Potency was “inactive”.

Q: c1cnc(N2CCN(Cc3ccc4c(c3)OCO4)CC2)nc1 was tested. Which Potency did it give?
A: Its Potency is “inactive”.

Q: Which Potency does the source give for CCCCCCCCCCCC[N+](C)(C)CC(=O)[O-] here?
A: The Potency was “inactive”.

Q: With C=C(CC)C(=O)c1ccc(OCC(=O)O)c(Cl)c1Cl as the compound, how does the Potency read?
A: The Potency was “inactive”.

Q: Which Potency does the source give for CCCCCC1=CCCC1=O here?
A: Its Potency is “inactive”.

Q: CC(C)(c1cc(Br)c(OCC(Br)CBr)c(Br)c1)c1cc(Br)c(OCC(Br)CBr)c(Br)c1 (stereo not given) was tested. Which Potency did it give?
A: The Potency was “inactive”.

Q: Which Potency does the source give for CC(=O)Nc1ccc(C(=O)CCl)cc1 here?
A: Its Potency is “inactive”.

Q: With FC(F)(F)c1cccc(Cl)c1 as the compound, how does the Potency read?
A: Its Potency is “inactive”.

Q: Which Potency does the source give for CCCN(C1CCN(C(=O)C2CCNCC2)CC1)[C@@H]1CCc2ccc(OC)cc2C1 here?
A: The Potency was “inactive”.

Q: Which Potency does the source give for CCCCCCC(O)CCOC(C)=O (stereo not given) here?
A: Its Potency is “inactive”.

Q: How did the Potency turn out when O=C1c2cccc3c2[C@H](CCC3)CN1[C@@H]1CN2CCC1CC2 was run?
A: Its Potency is “inactive”.

Q: For CN(C)C(=O)NC1(c2ccccc2)CCN(CCC[C@]2(c3ccc(Cl)c(Cl)c3)CCCN(C(=O)c3ccccc3)C2)CC1, which activity change, negative = inhibition is on record?
A: Its activity change, negative = inhibition is 4.25% [at 23.6 µM] (inactive).

Q: For Cc1ccc(S(=O)(=O)NCl)cc1, which Potency is on record?
A: The Potency was “inactive”.

Q: For CCCCCC(C)=O, which Potency is on record?
A: Its Potency is “inactive”.

Q: COc1ccc(OC)cc1 was tested. Which Potency did it give?
A: The Potency was “inactive”.

Q: Clc1nc(C(Cl)(Cl)Cl)c(Cl)c(Cl)c1Cl was tested. Which Potency did it give?
A: The Potency was “inactive”.
